In assay [1] the target is Protein kinase C gamma type (Homo sapiens) (UniProt P05129). The settings on record: at 1 µM.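 Also: each value is an averaged percent inhibition of the enzyme.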
Assay [2] has as its target T1, Protein kinase C iota type (Homo sapiens) (UniProt P41743).
T1 sequence (whole entry): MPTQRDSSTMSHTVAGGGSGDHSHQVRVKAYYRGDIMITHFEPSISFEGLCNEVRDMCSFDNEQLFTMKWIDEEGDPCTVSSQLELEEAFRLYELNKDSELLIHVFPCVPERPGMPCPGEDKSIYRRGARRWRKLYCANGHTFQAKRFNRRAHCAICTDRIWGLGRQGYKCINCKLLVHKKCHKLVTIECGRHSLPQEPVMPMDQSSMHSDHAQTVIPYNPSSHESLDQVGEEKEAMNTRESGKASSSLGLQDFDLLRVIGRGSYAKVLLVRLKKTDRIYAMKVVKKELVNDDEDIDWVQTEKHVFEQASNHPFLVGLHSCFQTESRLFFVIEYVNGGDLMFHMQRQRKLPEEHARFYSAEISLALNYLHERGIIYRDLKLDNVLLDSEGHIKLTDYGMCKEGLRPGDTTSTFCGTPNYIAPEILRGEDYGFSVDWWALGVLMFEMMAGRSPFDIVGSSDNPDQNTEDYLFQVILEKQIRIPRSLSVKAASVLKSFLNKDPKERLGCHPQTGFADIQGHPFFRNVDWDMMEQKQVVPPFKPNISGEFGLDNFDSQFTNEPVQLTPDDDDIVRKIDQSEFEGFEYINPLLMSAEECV
Conditions: at 0.1 µM.

Assay [3] deals with T1, Protein kinase C iota type (Homo sapiens). The settings on record: at 1 µM.
Assay [4] deals with Protein kinase C theta type (Homo sapiens) (UniProt Q04759). The settings on record: at 0.1 µM.
Chain of Protein kinase C theta type (Homo sapiens) (Q04759 whole entry, looked up): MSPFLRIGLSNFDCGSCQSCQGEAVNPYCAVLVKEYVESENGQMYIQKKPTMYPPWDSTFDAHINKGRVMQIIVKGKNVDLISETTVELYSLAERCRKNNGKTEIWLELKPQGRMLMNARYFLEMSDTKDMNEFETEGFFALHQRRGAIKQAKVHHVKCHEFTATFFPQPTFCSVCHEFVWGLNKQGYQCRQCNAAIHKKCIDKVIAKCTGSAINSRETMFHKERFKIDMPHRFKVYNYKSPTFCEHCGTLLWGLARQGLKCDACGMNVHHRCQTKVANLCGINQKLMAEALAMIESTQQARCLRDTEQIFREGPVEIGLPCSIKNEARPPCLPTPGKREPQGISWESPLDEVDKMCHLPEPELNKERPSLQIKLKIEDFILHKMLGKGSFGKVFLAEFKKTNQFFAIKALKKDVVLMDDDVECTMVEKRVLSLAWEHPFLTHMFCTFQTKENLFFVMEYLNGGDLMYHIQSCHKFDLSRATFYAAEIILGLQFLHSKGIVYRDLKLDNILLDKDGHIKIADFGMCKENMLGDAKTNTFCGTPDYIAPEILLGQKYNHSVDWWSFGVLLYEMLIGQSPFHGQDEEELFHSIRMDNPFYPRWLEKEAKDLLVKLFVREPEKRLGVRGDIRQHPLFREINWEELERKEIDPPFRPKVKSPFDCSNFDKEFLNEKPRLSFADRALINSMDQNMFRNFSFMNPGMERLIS
Assay [5] shares this target. Conditions: at 1 µM.
Assay [6] concerns the target Protein kinase C beta type (Homo sapiens) (UniProt P05771). Conditions: at 0.1 µM.
Assay [7] has the same target. The settings on record: at 1 µM.
Assay [8] concerns the target T2, Serine/threonine-protein kinase D1 (Homo sapiens) (UniProt Q15139).
T2 sequence (whole entry): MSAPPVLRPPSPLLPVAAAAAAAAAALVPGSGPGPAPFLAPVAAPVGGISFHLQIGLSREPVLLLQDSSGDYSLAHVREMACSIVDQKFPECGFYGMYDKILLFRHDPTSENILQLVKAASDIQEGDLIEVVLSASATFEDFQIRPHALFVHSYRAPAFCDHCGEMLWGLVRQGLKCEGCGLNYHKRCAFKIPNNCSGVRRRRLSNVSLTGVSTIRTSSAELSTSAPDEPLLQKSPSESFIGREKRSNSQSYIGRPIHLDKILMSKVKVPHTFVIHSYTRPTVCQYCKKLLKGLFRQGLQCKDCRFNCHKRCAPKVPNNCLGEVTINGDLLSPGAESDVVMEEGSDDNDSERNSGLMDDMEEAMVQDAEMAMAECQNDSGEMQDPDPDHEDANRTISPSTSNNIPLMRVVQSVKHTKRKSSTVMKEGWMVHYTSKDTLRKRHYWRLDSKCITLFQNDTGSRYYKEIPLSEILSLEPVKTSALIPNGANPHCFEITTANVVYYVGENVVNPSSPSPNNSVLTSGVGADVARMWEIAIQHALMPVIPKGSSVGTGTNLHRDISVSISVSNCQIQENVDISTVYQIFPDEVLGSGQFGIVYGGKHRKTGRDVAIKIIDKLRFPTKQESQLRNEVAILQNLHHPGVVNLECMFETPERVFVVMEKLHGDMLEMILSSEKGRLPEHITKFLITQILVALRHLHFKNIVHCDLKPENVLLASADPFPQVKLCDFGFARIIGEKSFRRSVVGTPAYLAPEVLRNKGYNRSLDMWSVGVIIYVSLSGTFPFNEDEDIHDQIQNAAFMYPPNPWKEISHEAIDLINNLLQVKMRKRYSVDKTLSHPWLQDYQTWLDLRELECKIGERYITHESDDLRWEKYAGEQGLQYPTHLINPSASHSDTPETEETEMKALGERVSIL
Conditions: at 0.1 µM.

In assay [9] the target is T2, Serine/threonine-protein kinase D1 (Homo sapiens). The settings on record: at 1 µM.
Assay [10] concerns the target T3, Serine/threonine-protein kinase D2 (Homo sapiens) (UniProt Q9BZL6).
T3 sequence (whole entry): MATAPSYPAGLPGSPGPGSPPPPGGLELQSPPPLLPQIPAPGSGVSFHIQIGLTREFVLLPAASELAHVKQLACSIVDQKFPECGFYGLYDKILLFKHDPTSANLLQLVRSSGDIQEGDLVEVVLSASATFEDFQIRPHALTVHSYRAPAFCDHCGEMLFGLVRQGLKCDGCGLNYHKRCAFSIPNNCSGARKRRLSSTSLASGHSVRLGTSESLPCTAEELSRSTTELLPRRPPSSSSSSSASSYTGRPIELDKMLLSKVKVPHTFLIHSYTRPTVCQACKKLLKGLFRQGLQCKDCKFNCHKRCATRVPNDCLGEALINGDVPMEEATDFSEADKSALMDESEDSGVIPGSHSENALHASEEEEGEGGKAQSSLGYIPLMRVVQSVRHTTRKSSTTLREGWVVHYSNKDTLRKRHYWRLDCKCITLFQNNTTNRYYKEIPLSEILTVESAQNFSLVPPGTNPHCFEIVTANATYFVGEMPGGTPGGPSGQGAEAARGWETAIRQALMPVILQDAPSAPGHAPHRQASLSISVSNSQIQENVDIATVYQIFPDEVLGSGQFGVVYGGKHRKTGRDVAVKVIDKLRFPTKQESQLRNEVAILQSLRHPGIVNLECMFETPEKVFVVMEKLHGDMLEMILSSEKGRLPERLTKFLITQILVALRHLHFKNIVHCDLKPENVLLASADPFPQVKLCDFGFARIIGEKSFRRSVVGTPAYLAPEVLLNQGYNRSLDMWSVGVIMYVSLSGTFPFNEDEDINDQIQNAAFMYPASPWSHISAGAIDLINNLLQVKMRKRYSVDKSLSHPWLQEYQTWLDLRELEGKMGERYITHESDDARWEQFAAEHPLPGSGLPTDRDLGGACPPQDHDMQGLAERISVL
Conditions: at 0.1 µM.

The target of assay [11] is T3, Serine/threonine-protein kinase D2 (Homo sapiens). The settings on record: at 1 µM.
For assay [12], the target named is T4, Serine/threonine-protein kinase D3 (Homo sapiens) (UniProt O94806).
T4 sequence (whole entry): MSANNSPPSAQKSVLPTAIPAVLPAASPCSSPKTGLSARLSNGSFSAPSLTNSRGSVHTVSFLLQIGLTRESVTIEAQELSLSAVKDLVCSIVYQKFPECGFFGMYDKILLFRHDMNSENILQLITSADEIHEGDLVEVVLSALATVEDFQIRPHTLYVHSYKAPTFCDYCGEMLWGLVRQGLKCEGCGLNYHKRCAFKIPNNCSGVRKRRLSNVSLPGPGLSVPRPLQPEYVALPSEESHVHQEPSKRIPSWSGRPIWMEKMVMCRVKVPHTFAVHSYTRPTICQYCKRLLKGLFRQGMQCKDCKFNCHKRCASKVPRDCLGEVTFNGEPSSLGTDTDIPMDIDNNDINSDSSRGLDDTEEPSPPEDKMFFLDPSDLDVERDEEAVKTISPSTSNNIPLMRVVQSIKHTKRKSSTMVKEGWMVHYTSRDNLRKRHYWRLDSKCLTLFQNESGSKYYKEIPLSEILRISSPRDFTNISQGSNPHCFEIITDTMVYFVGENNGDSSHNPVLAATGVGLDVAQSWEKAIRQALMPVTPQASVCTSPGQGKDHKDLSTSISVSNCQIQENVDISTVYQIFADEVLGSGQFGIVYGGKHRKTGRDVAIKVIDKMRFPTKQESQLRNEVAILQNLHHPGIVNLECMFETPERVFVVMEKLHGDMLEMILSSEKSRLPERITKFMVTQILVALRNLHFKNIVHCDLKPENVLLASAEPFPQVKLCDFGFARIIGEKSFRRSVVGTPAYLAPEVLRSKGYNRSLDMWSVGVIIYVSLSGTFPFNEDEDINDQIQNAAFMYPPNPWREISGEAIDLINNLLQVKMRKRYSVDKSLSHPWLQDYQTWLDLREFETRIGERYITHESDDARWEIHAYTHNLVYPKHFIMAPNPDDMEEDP
Conditions: at 0.1 µM.

The target in assay [13] is T4, Serine/threonine-protein kinase D3 (Homo sapiens). Conditions: at 1 µM.
Assay [14] addresses T5, cGMP-dependent protein kinase 1 (Homo sapiens) (UniProt Q13976).
T5 sequence (whole entry): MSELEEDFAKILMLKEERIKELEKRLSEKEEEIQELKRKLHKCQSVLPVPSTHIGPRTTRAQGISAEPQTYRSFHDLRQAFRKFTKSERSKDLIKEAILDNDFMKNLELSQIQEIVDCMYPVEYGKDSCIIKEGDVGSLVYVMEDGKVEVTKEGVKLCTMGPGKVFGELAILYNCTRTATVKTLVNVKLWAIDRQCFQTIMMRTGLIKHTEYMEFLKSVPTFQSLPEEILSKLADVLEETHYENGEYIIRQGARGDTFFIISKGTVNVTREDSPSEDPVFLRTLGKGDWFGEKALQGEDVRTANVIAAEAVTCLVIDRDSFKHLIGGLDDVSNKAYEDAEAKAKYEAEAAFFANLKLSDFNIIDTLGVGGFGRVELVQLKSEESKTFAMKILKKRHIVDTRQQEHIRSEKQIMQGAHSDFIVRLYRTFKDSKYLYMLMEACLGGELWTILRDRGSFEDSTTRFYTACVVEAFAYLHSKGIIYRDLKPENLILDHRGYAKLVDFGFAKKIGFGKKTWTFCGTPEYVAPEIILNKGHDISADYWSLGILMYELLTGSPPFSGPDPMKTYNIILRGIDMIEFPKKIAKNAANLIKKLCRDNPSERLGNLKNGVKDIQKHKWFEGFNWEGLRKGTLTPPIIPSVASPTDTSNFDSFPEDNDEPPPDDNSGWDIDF
The settings on record: at 0.1 µM.

In assay [15] the target is T5, cGMP-dependent protein kinase 1 (Homo sapiens). The settings on record: at 1 µM.
Assay [16] addresses T6, cGMP-dependent protein kinase 2 (Homo sapiens) (UniProt Q13237).
T6 sequence (whole entry): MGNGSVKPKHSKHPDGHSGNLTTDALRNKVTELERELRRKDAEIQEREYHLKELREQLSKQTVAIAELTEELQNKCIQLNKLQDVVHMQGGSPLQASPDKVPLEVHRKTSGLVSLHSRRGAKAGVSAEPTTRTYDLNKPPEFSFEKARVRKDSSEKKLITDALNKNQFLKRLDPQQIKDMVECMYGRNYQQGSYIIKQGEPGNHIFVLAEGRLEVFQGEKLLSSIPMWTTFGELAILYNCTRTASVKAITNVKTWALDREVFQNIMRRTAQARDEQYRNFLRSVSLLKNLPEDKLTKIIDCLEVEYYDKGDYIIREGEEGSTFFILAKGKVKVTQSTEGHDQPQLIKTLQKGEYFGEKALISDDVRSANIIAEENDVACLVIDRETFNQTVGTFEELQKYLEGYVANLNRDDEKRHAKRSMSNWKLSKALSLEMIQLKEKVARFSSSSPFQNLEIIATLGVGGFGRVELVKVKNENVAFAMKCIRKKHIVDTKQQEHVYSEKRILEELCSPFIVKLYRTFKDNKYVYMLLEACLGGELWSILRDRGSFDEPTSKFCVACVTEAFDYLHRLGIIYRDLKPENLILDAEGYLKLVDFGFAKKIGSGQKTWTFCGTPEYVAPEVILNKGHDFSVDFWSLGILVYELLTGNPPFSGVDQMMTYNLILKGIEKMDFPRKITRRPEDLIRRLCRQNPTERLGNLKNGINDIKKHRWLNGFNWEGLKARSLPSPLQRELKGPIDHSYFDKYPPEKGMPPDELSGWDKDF
The settings on record: at 0.1 µM.

Assay [17] concerns the target T6, cGMP-dependent protein kinase 2 (Homo sapiens). The settings on record: at 1 µM.
Assay [18] has as its target T7, cAMP-dependent protein kinase catalytic subunit PRKX (Homo sapiens) (UniProt P51817).
T7 sequence (whole entry): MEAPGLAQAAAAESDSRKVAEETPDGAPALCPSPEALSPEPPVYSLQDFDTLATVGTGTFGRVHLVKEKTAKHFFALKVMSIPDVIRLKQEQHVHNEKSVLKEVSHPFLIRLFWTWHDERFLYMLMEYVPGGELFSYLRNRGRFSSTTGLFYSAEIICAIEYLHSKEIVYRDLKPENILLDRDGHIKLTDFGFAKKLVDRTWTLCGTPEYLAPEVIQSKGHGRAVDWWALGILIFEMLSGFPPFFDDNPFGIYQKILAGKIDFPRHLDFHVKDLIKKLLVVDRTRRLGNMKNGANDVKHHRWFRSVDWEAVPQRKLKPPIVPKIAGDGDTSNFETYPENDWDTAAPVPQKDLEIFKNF
The settings on record: at 0.1 µM.

The target in assay [19] is T7, cAMP-dependent protein kinase catalytic subunit PRKX (Homo sapiens). Conditions: at 1 µM.
Assay [20] addresses Rho-associated protein kinase 1 (Homo sapiens) (UniProt Q13464). Conditions: at 0.1 µM.

This passage reports inhibition results from ChEMBL document CHEMBL1961873, “Compounds: GSK PKIS; Assays: Nanosyn kinase panel” (2012).

Chain of Protein kinase C beta type (Homo sapiens) (P05771 2-671 limits assumed): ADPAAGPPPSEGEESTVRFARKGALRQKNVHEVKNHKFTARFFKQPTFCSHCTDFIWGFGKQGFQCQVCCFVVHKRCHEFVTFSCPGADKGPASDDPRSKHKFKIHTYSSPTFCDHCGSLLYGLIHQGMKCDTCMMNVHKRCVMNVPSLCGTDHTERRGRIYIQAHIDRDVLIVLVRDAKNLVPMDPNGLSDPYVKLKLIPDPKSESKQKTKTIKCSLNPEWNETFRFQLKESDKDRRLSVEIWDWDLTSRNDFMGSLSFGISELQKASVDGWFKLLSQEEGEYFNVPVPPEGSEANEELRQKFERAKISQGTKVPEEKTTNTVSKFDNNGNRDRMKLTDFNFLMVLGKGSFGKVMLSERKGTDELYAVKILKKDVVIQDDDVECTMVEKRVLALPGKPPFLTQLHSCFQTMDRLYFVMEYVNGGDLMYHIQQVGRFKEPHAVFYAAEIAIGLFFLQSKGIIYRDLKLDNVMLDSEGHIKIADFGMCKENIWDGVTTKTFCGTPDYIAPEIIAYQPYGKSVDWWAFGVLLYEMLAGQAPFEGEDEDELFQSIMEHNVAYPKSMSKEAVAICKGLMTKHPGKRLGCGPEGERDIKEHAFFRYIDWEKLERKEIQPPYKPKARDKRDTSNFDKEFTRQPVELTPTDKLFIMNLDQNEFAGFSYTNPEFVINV
Chain of Rho-associated protein kinase 1 (Homo sapiens) (Q13464 2-1354 limits assumed): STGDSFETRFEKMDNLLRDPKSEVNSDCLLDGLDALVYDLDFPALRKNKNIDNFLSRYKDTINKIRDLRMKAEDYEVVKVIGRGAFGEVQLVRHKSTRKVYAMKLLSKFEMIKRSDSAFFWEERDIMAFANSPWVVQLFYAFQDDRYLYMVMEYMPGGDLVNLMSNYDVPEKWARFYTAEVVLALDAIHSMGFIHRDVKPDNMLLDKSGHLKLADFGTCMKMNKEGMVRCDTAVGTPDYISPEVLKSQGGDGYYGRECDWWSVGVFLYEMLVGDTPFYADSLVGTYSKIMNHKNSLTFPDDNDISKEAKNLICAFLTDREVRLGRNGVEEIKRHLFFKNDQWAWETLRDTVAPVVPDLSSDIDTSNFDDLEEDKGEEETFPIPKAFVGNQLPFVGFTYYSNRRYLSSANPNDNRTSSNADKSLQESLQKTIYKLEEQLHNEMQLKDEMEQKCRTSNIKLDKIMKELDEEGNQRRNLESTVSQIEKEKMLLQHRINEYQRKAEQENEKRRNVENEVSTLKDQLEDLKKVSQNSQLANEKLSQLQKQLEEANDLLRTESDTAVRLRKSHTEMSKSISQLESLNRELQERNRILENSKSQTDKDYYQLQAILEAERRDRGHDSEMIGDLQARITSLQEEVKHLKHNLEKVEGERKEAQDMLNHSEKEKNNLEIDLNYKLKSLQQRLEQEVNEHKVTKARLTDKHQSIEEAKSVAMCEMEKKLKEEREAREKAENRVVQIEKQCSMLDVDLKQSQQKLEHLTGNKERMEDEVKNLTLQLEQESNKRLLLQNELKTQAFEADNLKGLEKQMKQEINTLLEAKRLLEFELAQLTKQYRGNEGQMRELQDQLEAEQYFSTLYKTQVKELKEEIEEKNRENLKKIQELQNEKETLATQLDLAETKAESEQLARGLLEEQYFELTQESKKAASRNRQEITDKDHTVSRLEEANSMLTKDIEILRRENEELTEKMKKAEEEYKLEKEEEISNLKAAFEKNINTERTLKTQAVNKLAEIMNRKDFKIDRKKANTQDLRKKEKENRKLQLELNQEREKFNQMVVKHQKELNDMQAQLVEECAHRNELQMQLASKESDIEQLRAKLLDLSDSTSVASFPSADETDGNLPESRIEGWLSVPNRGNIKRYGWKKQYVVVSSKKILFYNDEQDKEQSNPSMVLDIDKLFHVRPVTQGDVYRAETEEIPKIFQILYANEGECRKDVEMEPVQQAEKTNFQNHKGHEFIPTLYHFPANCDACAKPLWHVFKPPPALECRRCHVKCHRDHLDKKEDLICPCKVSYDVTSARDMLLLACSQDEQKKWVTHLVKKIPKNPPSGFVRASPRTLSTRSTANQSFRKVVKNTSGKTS

Regarding `Fc1ccc(-c2ncn(CCCN3CCOCC3)c2-c2ccncc2)cc1`, the inhibition was 0.34% in assay [1]; 0.16% in assay [2]; 0.41% in assay [3]; -0.92% in [4]; -2.08% in [5]; 0.1% in [6]. The inhibition amounted to 0.17% in [7]; 1.04% in assay [8]; 2.24% in assay [9]; 2.15% in assay [10]; 3.09% in [11]; 1.63% in assay [12]. Further, the inhibition in assay [13] was 2.8%; in assay [14], 0.4%; in assay [15], 0.29%; in assay [16], 0.94%; in assay [17], 0.26%; in assay [18], -0.21%. For the same molecule, the values for the inhibition in assay [19] and in assay [20] were -1.38% and 1.06%, respectively.

Turning to `COc1cccc(/C=N/Nc2ncnc3c2cnn3-c2cccc(OC)c2)c1`, the inhibition came out at 6.32% in assay [1]; 1.63% in assay [2]; 1.72% in assay [3]; 1.69% in assay [4]; 4% in [5]; 0.47% in assay [6]. The inhibition in assay [7] was found to be 1.93%; in assay [8] it was 3.52%; in assay [9], 8.09%; in assay [10], 2.74%; in assay [11], 1.36%; in assay [12], 3.64%. The inhibition in assay [13] is 2.93%; in assay [14], 3.82%; in assay [15], 4.05%; in assay [16] it was 1.19%; in assay [17], 3.17%; in assay [18] it was 0.44%. Moreover, the inhibition in assay [19] turned out to be 1.94%; in assay [20], 2.52%.
